# According to paper PMC11062922 (Nature Chemical Biology, 2023):
# Read-outs that look alike come from different tables or passages of the source.
# Experiments:
# Parameters in all cases: species or system human, MV4-11 + K-562 + COLO205 + SK-N-BE2 + OVCAR-8
# [1] = system: ATM; conditions: read-out: apparent Kd; compound concentrations:100 nM and 1000 nM (sheet 'Samples'); n = 1
# [2] = system: GAK; conditions: read-out: apparent Kd; compound concentrations:100 nM and 1000 nM (sheet 'Samples'); n = 1
# [3] = system: MAPK10; conditions: read-out: apparent Kd; compound concentrations:100 nM and 1000 nM (sheet 'Samples'); n = 1
# [4] = system: MTOR; conditions: read-out: apparent Kd; compound concentrations:100 nM and 1000 nM (sheet 'Samples'); n = 1
# [5] = system: MYLK3; conditions: read-out: apparent Kd, n = 1
# [6] = system: PIK3CA; conditions: read-out: apparent Kd; compound concentrations:100 nM and 1000 nM (sheet 'Samples'); n = 1
# [7] = system: PLK4; conditions: read-out: apparent Kd; compound concentrations:100 nM and 1000 nM (sheet 'Samples'); n = 1
# [8] = system: PRKACG; conditions: read-out: apparent Kd; compound concentrations:100 nM and 1000 nM (sheet 'Samples'); n = 1
# [9] = system: PRKAG1; conditions: read-out: apparent Kd; compound concentrations:100 nM and 1000 nM (sheet 'Samples'); n = 1
# [10] = system: PRKAG2; conditions: read-out: apparent Kd; compound concentrations:100 nM and 1000 nM (sheet 'Samples'); n = 1
# [11] = system: SIK2; conditions: read-out: apparent Kd; compound concentrations:100 nM and 1000 nM (sheet 'Samples'); n = 1
# [12] = system: TNIK; conditions: read-out: apparent Kd; compound concentrations:100 nM and 1000 nM (sheet 'Samples'); n = 1
# [13] = system: AKT3; conditions: read-out: apparent Kd, n = 1
# [14] = system: CDK16; conditions: read-out: apparent Kd, n = 1
# [15] = system: CDK2; conditions: read-out: apparent Kd; compound concentrations: 100 nM and 1000 nM (sheet 'Samples'), CATDS: 0.14540297909740599; n = 1
# [16] = system: CDK5; conditions: read-out: apparent Kd; compound concentrations: 100 nM and 1000 nM (sheet 'Samples'), CATDS: 0.117408744054376; n = 1
# [17] = system: CDK6; conditions: read-out: apparent Kd, n = 1
# [18] = system: CSNK2A1;CSNK2A3; conditions: read-out: apparent Kd; compound concentrations: 100 nM and 1000 nM (sheet 'Samples'), CATDS: 0.11670425999811999; n = 1
# [19] = system: CSNK2A2; conditions: read-out: apparent Kd; compound concentrations: 100 nM and 1000 nM (sheet 'Samples'), CATDS: 0.126102528289014; n = 1
# [20] = system: FLT3; conditions: read-out: apparent Kd; compound concentrations: 100 nM and 1000 nM (sheet 'Samples'), CATDS: 0.40008712572593402; n = 1
# [21] = system: CDK17; conditions: read-out: apparent Kd; compound concentrations:100 nM and 1000 nM (sheet 'Samples'); n = 1
# [22] = system: CDK9; conditions: read-out: apparent Kd; compound concentrations:100 nM and 1000 nM (sheet 'Samples'); n = 1
# [23] = system: CDKL5; conditions: read-out: apparent Kd; compound concentrations:100 nM and 1000 nM (sheet 'Samples'); n = 1
# [24] = system: GSK3A; conditions: read-out: apparent Kd; compound concentrations:100 nM and 1000 nM (sheet 'Samples'); n = 1
# [25] = system: GSK3B; conditions: read-out: apparent Kd; compound concentrations:100 nM and 1000 nM (sheet 'Samples'); n = 1
# [26] = system: ICK; conditions: read-out: apparent Kd; compound concentrations:100 nM and 1000 nM (sheet 'Samples'); n = 1
# [27] = system: PIM2; conditions: read-out: apparent Kd; compound concentrations:100 nM and 1000 nM (sheet 'Samples'); n = 1
# [28] = system: RIOK2; conditions: read-out: apparent Kd; compound concentrations:100 nM and 1000 nM (sheet 'Samples'); n = 1
# [29] = compound concentrations:100 nM and 1000 nM (sheet 'Samples')
smiles,measurement,setting,value
COc1ccc2[nH]c3c4[nH]c5ccc(OC)cc5c4c4c(c3c2c1)C(=O)NC4=O [GW296115X],potency estimated from few doses,[1],204 nM
same,potency estimated from few doses,[2],543 nM
same,potency estimated from few doses,[3],1050 nM
same,potency estimated from few doses,[4],741 nM
same,potency estimated from few doses,[5]; [29],834 nM
same,potency estimated from few doses,[6],254 nM
same,potency estimated from few doses,[7],581 nM
same,potency estimated from few doses,[8],655 nM
same,potency estimated from few doses,[9],1550 nM
same,potency estimated from few doses,[10],1670 nM
same,potency estimated from few doses,[11],923 nM
same,potency estimated from few doses,[12],1700 nM
NS(=O)(=O)c1ccc(Nc2cc(-c3ccc(O)c(F)c3)n[nH]2)cc1 [GW831091X],potency estimated from few doses,"[13]; compound concentrations: 100 nM and 1000 nM (sheet 'Samples'), CATDS: 8.6052459279118296E-2",1690 nM
same,potency estimated from few doses,"[14]; compound concentrations: 100 nM and 1000 nM (sheet 'Samples'), CATDS: 8.8636413805305694E-2",1550 nM
same,potency estimated from few doses,[15],491 nM
same,potency estimated from few doses,[16],759 nM
same,potency estimated from few doses,"[17]; compound concentrations: 100 nM and 1000 nM (sheet 'Samples'), CATDS: 8.47728191524936E-2",1770 nM
same,potency estimated from few doses,[18],770 nM
same,potency estimated from few doses,[19],652 nM
same,potency estimated from few doses,[20],99.2 nM
same,potency estimated from few doses,"[5]; compound concentrations: 100 nM and 1000 nM (sheet 'Samples'), CATDS: 8.3976923453049093E-2",1830 nM
CN1CCC(C(=O)Nc2n[nH]c3nc(-c4ccc(O)cc4)c(Br)cc23)CC1 [SB-732881],potency estimated from few doses,[13]; [29],1640 nM
same,potency estimated from few doses,[14]; [29],565 nM
same,potency estimated from few doses,[21],914 nM
same,potency estimated from few doses,[17]; [29],1480 nM
same,potency estimated from few doses,[22],400 nM
same,potency estimated from few doses,[23],852 nM
same,potency estimated from few doses,[24],3.34 nM
same,potency estimated from few doses,[25],10.4 nM
same,potency estimated from few doses,[26],1230 nM
same,potency estimated from few doses,[27],1660 nM
same,potency estimated from few doses,[28],2210 nM
